From PubChem BioAssay (NCI) come the findings set out here.

Structures are written as SMILES. About 83,000 compounds went through this panel and 20% of them were active in at least one assay; those are over-represented in the sample as a whole.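 For each line, cells grew in 96-well plates with the test compound present at a single concentration for 48 hours.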 Unmarked numbers belong to inactive results. The source made the active and inactive calls. The calls were made as follows: active = growth percent below 10; inactive = the rest.

Among the test systems are NCI-H23 lung; NCI-H226 lung; NCI-H322M lung; HOP-62 NSCLC; NCI-H460 lung; HOP-92 NSCLC; NCI-H522 lung; A549/ATCC NSCLC; 786-0 renal; DU-145 prostate; K-562 leukemia; MALME-3M melanoma; MDA-MB-231 breast; SF-268 CNS; SF-295 CNS; SF-539 CNS; UACC-257 melanoma; M14 melanoma; COLO 205 colon; RXF 393 renal.
Common to all, as to experiment: NCI-60 one-dose screen, 48 h (100 = growth as untreated, 0 = no growth, -100 = all killed)
Details in all cases: 10 µM unless noted

Consider `COc1ccc(-c2c[nH]c(C(=O)O)c2-c2cc(OC)c3c(c2OC)OCO3)cc1`, for which the growth in the experiment on NCI-H23 lung was 98.9%; with NCI-H226 lung, 95.3%; in the experiment on NCI-H322M lung it was 95%; with HOP-62 NSCLC, 95.6%; in the experiment with NCI-H460 lung, 102%; with HOP-92 NSCLC, 110%. Also, the growth with NCI-H522 lung is 97%; with A549/ATCC NSCLC, 103%; in the experiment on 786-0 renal, 104%; with DU-145 prostate it was 112%; in the experiment with K-562 leukemia, 108%; with MALME-3M melanoma it was 96.1%. In addition, the growth in the experiment on MDA-MB-231 breast is 105%; with SF-268 CNS it was 99.7%; with SF-295 CNS, 103%; in the experiment with SF-539 CNS it was 97.4%; in the experiment on UACC-257 melanoma it was 98.7%; with M14 melanoma it was 98.9%.
Turning to `O=C(NCCc1ccccn1)OCc1nc2nc(Cl)nc(N3CCOCC3)c2[nH]1`, the growth in the experiment with NCI-H23 lung is 37.6%; in the experiment on NCI-H226 lung, -53.2% (active); with NCI-H322M lung, 43.9%; in the experiment with HOP-62 NSCLC, 27.3%; with NCI-H460 lung, 3.35% (active); in the experiment with HOP-92 NSCLC, 22.4%. Moreover, the growth with NCI-H522 lung is -34.4% (active); with A549/ATCC NSCLC, 43.5%; in the experiment with 786-0 renal, 13.9%; with DU-145 prostate it was 12%; in the experiment on K-562 leukemia, 0.32% (active); in the experiment on MALME-3M melanoma, 67.8%. Besides, the growth in the experiment with MDA-MB-231 breast was 28.5%; in the experiment with SF-268 CNS it was 24.3%; in the experiment on SF-295 CNS it was 91.4%; in the experiment with SF-539 CNS, -13.4% (active); in the experiment on UACC-257 melanoma it was 30.6%; with M14 melanoma, 4.12% (active).
As for `COC(=O)C1NC(=S)N(c2ccc(Cl)cc2)C1/C=C/c1ccccc1` (stereo unspecified), the growth in the experiment on NCI-H23 lung was 91%; with NCI-H226 lung, 104%; in the experiment on NCI-H322M lung, 110%; in the experiment with HOP-62 NSCLC, 103%; with NCI-H460 lung, 109%; with HOP-92 NSCLC, 78.6%. Besides, the growth in the experiment on NCI-H522 lung was 93.7%; in the experiment on A549/ATCC NSCLC, 98.1%; in the experiment with COLO 205 colon, 108%; in the experiment on DU-145 prostate, 100%; with K-562 leukemia, 106%; in the experiment with MALME-3M melanoma, 103%. Moreover, the growth was 95% with MDA-MB-231 breast; 110% in the experiment on RXF 393 renal; 101% in the experiment with SF-268 CNS; 91% in the experiment with SF-295 CNS; 94.6% in the experiment with SF-539 CNS; 99.3% in the experiment with UACC-257 melanoma. Also, the growth in the experiment with M14 melanoma was 87.1%.
Take `CC(=O)Nc1ccc(C(=O)Nc2cc(-c3ccccc3)ccc2N)cc1`: the growth with NCI-H23 lung is 86.4%; with NCI-H226 lung, 124%; with NCI-H322M lung, 79.5%; with HOP-62 NSCLC, 67.7%; with NCI-H460 lung, 59.7%; with HOP-92 NSCLC it was 69.2%. Besides, the growth is 55.6% in the experiment on NCI-H522 lung; 74.2% in the experiment on A549/ATCC NSCLC; 97.9% with 786-0 renal; 73.2% with DU-145 prostate; 39.2% with K-562 leukemia; 80.6% with MALME-3M melanoma. Further, the growth in the experiment on MDA-MB-231 breast is 92.5%; in the experiment on SF-268 CNS, 68.2%; with SF-295 CNS, 58.7%; with SF-539 CNS it was 81%; in the experiment with UACC-257 melanoma, 72.6%; in the experiment with M14 melanoma, 77.3%.
For `COc1cccc(CCC(=O)c2cc3c(N)c(C(=O)Nc4ccccc4)sc3nc2C)c1`, the growth is 67.9% with NCI-H23 lung; 71.5% in the experiment on NCI-H226 lung; 52.7% in the experiment on NCI-H322M lung; 45.1% with HOP-62 NSCLC; 11.7% in the experiment on NCI-H460 lung; 74.2% with HOP-92 NSCLC. Moreover, the growth in the experiment on NCI-H522 lung is 37.5%; in the experiment on A549/ATCC NSCLC it was 39.6%; in the experiment on 786-0 renal, 50.2%; in the experiment with DU-145 prostate, 65.8%; in the experiment with K-562 leukemia, 12.2%; in the experiment on MALME-3M melanoma, 27%. The growth with MDA-MB-231 breast was 44.9%; in the experiment with SF-268 CNS, 53.4%; with SF-295 CNS, 24.9%; in the experiment with SF-539 CNS, 23.9%; with UACC-257 melanoma it was 63.3%; with M14 melanoma, 23.3%.
In the case of `C1=C2CNCC3=Cc4ccc5ccccc5c4OC23Oc2c1ccc1ccccc21`, the growth is 52.8% in the experiment with NCI-H23 lung; 67.7% in the experiment with NCI-H226 lung; 98% in the experiment on NCI-H322M lung; 43.6% with HOP-62 NSCLC; 33.5% in the experiment with NCI-H460 lung; 37.2% with HOP-92 NSCLC. Moreover, the growth in the experiment with NCI-H522 lung is 0.285% (active); with A549/ATCC NSCLC it was 50.6%; in the experiment with COLO 205 colon it was 50.8%; in the experiment with DU-145 prostate, 65.3%; with K-562 leukemia it was 18.8%; with MALME-3M melanoma it was 60.6%. Besides, the growth was 51.3% in the experiment with MDA-MB-231 breast; -3.36% (active) with RXF 393 renal; 42.7% in the experiment on SF-268 CNS; 11.6% in the experiment with SF-295 CNS; 50.5% with SF-539 CNS; 60.9% in the experiment on UACC-257 melanoma. In the experiment on M14 melanoma, the growth was 2.63% (active).
For `Nc1nnc2cc(Cl)ccc2n1`, the growth is 110% in the experiment with NCI-H23 lung; 92% with NCI-H226 lung; 94.5% with NCI-H322M lung; 115% in the experiment on HOP-62 NSCLC; 115% in the experiment on NCI-H460 lung; 65.6% with HOP-92 NSCLC. Also, the growth in the experiment with NCI-H522 lung is 94.7%; in the experiment with A549/ATCC NSCLC it was 108%; in the experiment with 786-0 renal, 129%; with DU-145 prostate it was 105%; in the experiment with K-562 leukemia, 83.9%; with MALME-3M melanoma it was 126%. For the same compound, the growth in the experiment with MDA-MB-231 breast was 96.9%; in the experiment with SF-268 CNS it was 112%; in the experiment with SF-295 CNS, 140%; in the experiment on SF-539 CNS, 111%; in the experiment on UACC-257 melanoma, 127%; in the experiment with M14 melanoma, 113%.
On to `CO[C@@H]1[C@H](N(C)C(=O)c2ccccc2)C[C@@H]2O[C@]1(C)n1c3ccccc3c3c4c(c5c6ccccc6n2c5c31)C(=O)NC4=O`, for which the growth with NCI-H23 lung was 44.2%; in the experiment on NCI-H226 lung, 29%; in the experiment with NCI-H322M lung, 38.9%; with HOP-62 NSCLC it was 28.5%; with NCI-H460 lung it was 48.2%; in the experiment with HOP-92 NSCLC, 4.48% (active). For the same compound, the growth is 21.2% with NCI-H522 lung; 27.3% in the experiment with A549/ATCC NSCLC; 50.1% with DU-145 prostate; 52.4% in the experiment on K-562 leukemia; 38.5% with MALME-3M melanoma; 41.7% in the experiment on MDA-MB-231 breast. The growth in the experiment on RXF 393 renal is -37.8% (active); in the experiment on SF-268 CNS it was 48.2%; in the experiment on SF-295 CNS, 42.5%; in the experiment on SF-539 CNS it was 13.6%; in the experiment with UACC-257 melanoma it was 61.5%; with M14 melanoma, 37.1%.
